# Experimental data taken from PubChem BioAssay (EPA / NIEHS).
# “And” between values parts separate entries of the source, which are not always exact repeats. Equal values may be shown once. Records with an inconclusive call do not appear. A structure can be active in one record and inactive in another. The source made the active and inactive calls. How the source made its calls: active means hit-call score of the fitted dose curve at least 0.9, where 1 is the maximum; inconclusive means response in the unintended direction; inactive means score below 0.9.
# Biological target: human Thyroid Receptor alpha (THRa1), THRA (gene 7067) (UniProt P10827)
# Assay: ATG_THRa1_TRANS: Attagene TRANS-FACTORIAL HepG2 Assay for human Thyroid Receptor alpha (THRa1) (AID 2283014)
# Method: ATG_TRANS is a cell-based, multiplexed-readout assay that uses HepG2, a human liver cell line, with measurements taken at 24 hours after chemical dosing in a 24-well plate.ATG_THRa1_TRANS is one of 30 assay component(s) measured or calculated from the ATG_TRANS assay. It is designed to make measurements of mRNA induction, a form of inducible reporter, as detected with fluorescence intensity signals by Reverse transcription polymerase chain reaction (RT-PCR) and Capillary electrophoresis technology.Data from the assay component ATG_THRa1_TRANS was analyzed into 1 assay endpoint. This assay endpoint, ATG_THRa1_TRANS, was analyzed in the positive analysis fitting direction relative to DMSO as the negative control and baseline of activity. Using a type of inducible reporter, measures of mRNA for gain-of-signal activity can be used to understand the reporter gene at the transcription factor-level as they relate to the gene THRA. Furthermore, this assay endpoint can be referred to as a primary readout, because this assay has produced multiple assay endpoints where this one serves a reporter gene function. To generalize the intended target to other relatable targets, this assay endpoint is annotated to the nuclear receptor intended target family, where the subfamily is non-steroidal.
# Human liver HepG2 cells are transiently transfected with multiple reporter transcription units (MRTUs) in 6-well plates using FuGene 6 reagent (Roche; 3 ml FuGene/1 mg DNA). The MRTU constructs are regulated by a cis-regulating element (promoter). […] A major difference between the CIS and TRANS system is that in CIS activities of endogenous TFs are measured, whereas the TRANS assay evaluates changes in activities of exogenous, chimeric NR-Gal4 proteins. […] At the end of 24 hour incubation, total RNA was isolated using TriZol reagent (Invitrogen). The isolated RNA is then reverse-transcribed using oligo(dT) primer and Mo-MLV reverse transcriptase (Invitrogen) with DNAse I (Ambion) treatment for 30 min. The one-tenth of the produced cDNA was amplified by PCR using Taq DNA polymerase (Invitrogen) and two reporter sequence-specific primers. The PCR products were fluorescently labeled by primer extension with 6-arboxyfluorescein (6-FAM) 5'-labeled reporter sequence-specific primer (2 min at 95 C, 20 s at 68 C and 10 min at 72 C) and these products were digested with 5U of HpaI (New England Biolabs) for 2h at 37 C. The fragments were purified using Qiaquick PCR columns (Qiagen), analyzed on an ABI 3130xL genetic analyzer (Applied Biosystems) with peak positions identified by using a set of X-rhodamine (ROX)-labeled MapMarker1000 molecular weight standards (BioVentures). The raw capillary electrophoresis data was processed using Attagraph software (Attagene).
# Sequence of human Thyroid Receptor alpha (THRa1), THRA (gene 7067) (P10827 whole entry, looked up): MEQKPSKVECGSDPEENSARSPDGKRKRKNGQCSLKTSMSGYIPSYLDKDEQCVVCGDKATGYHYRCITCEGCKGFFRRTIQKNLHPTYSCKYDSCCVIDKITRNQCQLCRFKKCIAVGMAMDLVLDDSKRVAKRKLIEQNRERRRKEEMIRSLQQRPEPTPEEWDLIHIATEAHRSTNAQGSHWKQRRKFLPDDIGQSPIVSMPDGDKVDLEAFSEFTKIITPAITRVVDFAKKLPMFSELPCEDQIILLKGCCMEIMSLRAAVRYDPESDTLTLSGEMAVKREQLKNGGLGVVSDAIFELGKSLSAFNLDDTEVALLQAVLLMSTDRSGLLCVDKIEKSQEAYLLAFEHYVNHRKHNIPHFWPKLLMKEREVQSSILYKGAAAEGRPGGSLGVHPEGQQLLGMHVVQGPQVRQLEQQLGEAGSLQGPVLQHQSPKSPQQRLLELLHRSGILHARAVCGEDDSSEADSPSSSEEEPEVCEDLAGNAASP
Compound,AC50,outcome
CC(C)(C)c1ccc(O)c(C(C)(C)C)c1,11.1 µM (active),–
OC1CCC(C2CCCCC2)CC1 (stereo not given),–,inactive
CCCCCCCC(=O)O,–,inactive
CC(=O)NC1(c2cccc(F)c2)CCN(CC[C@@]2(c3ccc(Cl)c(Cl)c3)CN(c3ccccc3)C(=O)CO2)CC1,59.9 µM (active),–
CCCCCCCCCCCCCC[N+](C)(C)C,26.7 µM (active),inactive
Nc1cccc2c(N)cccc12,–,inactive
c1ccc2cc3c(ccc4ccccc43)cc2c1,–,inactive
c1ccc2c(c1)ccc1ccccc12,–,inactive
OCCC(F)(F)C(F)(F)C(F)(F)C(F)(F)C(F)(F)C(F)(F)F,–,inactive
CCCCC[C@H](O)CC(=O)CCc1ccc(O)c(OC)c1,–,inactive
CN1CCC[C@H]1c1cccnc1,–,inactive
O=C(O)Cc1cc(I)c(Oc2cc(I)c(O)c(I)c2)c(I)c1,7.41 nM (active) and 21.4 nM (active),–
COc1cc(CCC(=O)CC(=O)CCc2ccc(O)c(OC)c2)ccc1O,–,inactive
CC(C)(C)c1cc(C(C)(C)C)c(O)c(C(C)(C)C)c1,–,inactive
CCCCOCCO,–,inactive
O=C(/C=C/c1ccc(O)cc1)CC(=O)/C=C/c1ccc(O)cc1,–,inactive
CC(C)CCCCCCOC(=O)CCCCC(=O)OCCCCCCC(C)C,–,inactive
CC[C@H](c1ccc(O)cc1)[C@@H](CC)c1ccc(O)cc1,–,inactive
OCCC(F)(F)C(F)(F)C(F)(F)C(F)(F)C(F)(F)C(F)(F)C(F)(F)C(F)(F)F,–,inactive
O=c1c(-c2ccc(O)cc2)coc2cc(O)ccc12,–,inactive

Compound,AC50,outcome
CC(=O)CC(C)(C)O,–,inactive
CC(C)(C)CC(C)(C)c1ccc(O)c(-n2nc3ccccc3n2)c1,–,inactive
C=C(C)C(=O)OCCC(F)(F)C(F)(F)C(F)(F)C(F)(F)C(F)(F)C(F)(F)F,–,inactive
CCC(C)(C)C1CCC(O)CC1 (stereo not given),–,inactive
CCN(CC)CCNc1ccc(CNC=O)c2sc3ccc(OC)cc3c(=O)c12,–,inactive
CCCCCCC(=O)O,–,inactive
COCC(C)O (stereo not given),–,inactive
CCCCCCCCCCCCN1CCCC1=O,–,inactive
O=C(OCCOCCOC(=O)c1ccccc1)c1ccccc1,–,inactive
CC(C)(C)c1cccc(C(C)(C)C)c1O,–,inactive
CCCCC(CC)COC(=O)CCCCC(=O)OCc1ccccc1 (stereo not given),–,inactive
CC1=C(/C=C/C(C)=C/C=C/C(C)=C/C(=O)O)C(C)(C)CCC1,–,inactive
NC(=O)N1C(=O)C(C(=O)c2cc(Cl)cs2)c2cc(F)c(Cl)cc21 (stereo not given),–,inactive
NCC(F)(F)C(F)(F)C(F)(F)C(F)(F)C(F)(F)C(F)(F)C(F)(F)F,–,inactive
CCCCCCCCOC(=O)CCCCCCCCC(=O)OCCCCCCCC,–,inactive
CCc1ccc(CCOc2ccc(CC3SC(=O)NC3=O)cc2)nc1 (stereo not given),–,inactive
CCC(=C(c1ccc(O)cc1)c1ccc(OCCN(C)C)cc1)c1ccccc1,–,inactive
CC(O)C(=O)O (stereo not given),–,inactive
COC(=O)CCCCC(=O)OC,–,inactive
